Bioassay records from PubChem BioAssay.
LASV entry inh: inhibitors of Lassa virus binding or cell entry; Lassa virus pseudotype entry inhibition, cell reporter; Potency, µM (series often up to 37.9 µM), hits mostly inhibitors; 300,000 compounds, 1.2% hits; calls by dose curve; tested in HEK293 cells; further: nearly all actives have a fitted effect of over 50% in size
VACV Venus inh: vaccinia inhibition (Venus reporter); 330,000 compounds, 0.46% hits; Vaccinia virus Venus reporter expression, fluorescence; Potency, µM (top dose mostly 36.5 µM), hits mostly inhibitors; calls by dose curve; tested in A549 cells; further: nearly all actives have a fitted effect of over 30% in size
Vaccinia mCherry: vaccinia inhibition (mCherry reporter). AID 720579. Potency, µM (top dose mostly 36.5 µM), actives largely listed as inhibitors. 310,000 compounds, 0.63% hits. Vaccinia virus mCherry reporter infection, fluorescence; calls by dose curve; tested in A549 cells; further: nearly all actives have a fitted effect of over 35% in size
Cycloheximide cs: counter-screen for Shiga toxin inhibitors: cycloheximide protein synthesis inhibition. cell reporter, cycloheximide protein synthesis inhibition counterscreen. max response, %. 300,000 compounds, 12% hits. AID 2314; in the data active means max response mostly above about 13%, no sharp cut-off; inactive means mostly below about 14%; further: read at 38.3 µM for the half of the compounds with a filed dose
Shiga toxin inh: blocks Shiga toxin action in Vero cells. Vero cells, Shiga toxin protein synthesis inhibition reporter. inhibition, % at 38.7 µM. 290,000 compounds, 9.2% hits; in the data active means inhibition mostly above about 28%, no sharp cut-off; inactive means mostly below about 43%
Marburg entry inh: blocks Marburg virus binding to or entry into cells; Marburg virus pseudotyped entry inhibition, cell reporter; Potency, µM (highest dose often 37.8 µM), usual class: inhibitors; 300,000 compounds, 1.8% hits; AID 540276; calls by dose curve; tested in HEK293 cells
Large screens that a line does not name were inactive. The sample as a whole holds a higher share of hits than the screen did.

Nc1ccc(-c2nc3ccccc3o2)cc1	Cycloheximide cs 57, Shiga toxin inh 91 (no result: LASV entry inh, VACV Venus inh, Vaccinia mCherry, Marburg entry inh)
COCCCNc1ncnc2c1cnn2-c1ccc(F)cc1	LASV entry inh inconclusive (no result: Cycloheximide cs, Shiga toxin inh, Marburg entry inh)
COc1ccc(NC(=O)NCCCCc2ccccc2)cc1	Cycloheximide cs 22.4 (no result: LASV entry inh, VACV Venus inh, Vaccinia mCherry, Marburg entry inh)
Cc1ccccc1C(=O)O/N=C1\CCS(=O)(=O)c2sccc21	Cycloheximide cs 39, Shiga toxin inh 83 (no result: Vaccinia mCherry)
Nc1nc(-c2ccccc2)nc2sc3c(c12)CCCC3	LASV entry inh inconclusive, VACV Venus inh inconclusive, Cycloheximide cs 53.5, Shiga toxin inh 123.6, Marburg entry inh inconclusive
Cc1ccc(C)c(S(=O)(=O)N2CCN(CC(=O)NC(=O)NCc3ccccc3)CC2)c1	LASV entry inh 26µM, Marburg entry inh inconclusive (no result: VACV Venus inh, Vaccinia mCherry)
CCSc1nnc(NC(=O)Nc2cccc(C)c2)s1	LASV entry inh inconclusive, Cycloheximide cs 38.1, Shiga toxin inh 100.5, Marburg entry inh inconclusive
CNc1ccc(C(=O)Oc2cc(O/N=[N+](\[O-])N(C)C)c([N+](=O)[O-])cc2[N+](=O)[O-])cc1	Cycloheximide cs 40, Shiga toxin inh 73 (no result: LASV entry inh, VACV Venus inh, Vaccinia mCherry, Marburg entry inh)
CCCC(CCC)C(=O)Nc1ccc2c(c1)N(C(=O)CCN1CCN(C)CC1)c1ccccc1CC2	Marburg entry inh 11µM
O=C(Nc1ccc2oc(-c3ccc4ccccc4c3)nc2c1)c1ccc(Cl)c(Cl)c1	VACV Venus inh inconclusive, Vaccinia mCherry inconclusive (no result: Cycloheximide cs, Shiga toxin inh, Marburg entry inh)
O=[N+]([O-])c1cccc(-c2cnc3ccccc3n2)c1	Cycloheximide cs 24, Shiga toxin inh 63 (no result: LASV entry inh, VACV Venus inh, Vaccinia mCherry, Marburg entry inh)
COC1OC2COC(c3ccccc3)OC2C(OC(C)=O)C1OC(C)=O (stereo not drawn)	LASV entry inh inconclusive (no result: Cycloheximide cs, Shiga toxin inh)
COc1cccc2cc(-c3nc(Nc4cccc(C)c4)sc3C)c(=O)oc12	none (no result: Cycloheximide cs, Shiga toxin inh, Marburg entry inh)
CCc1ccc(OCC(=O)Nc2nnc(-c3ccco3)s2)cc1	none (no result: LASV entry inh, VACV Venus inh, Vaccinia mCherry, Marburg entry inh)
NC1=C(c2ccc([N+](=O)[O-])cc2)C(=O)CO1	none
CCCNC(=O)c1ccc(Cn2cc(-c3ccc(OC)cc3)nc2C(C)N)cc1 (stereo not drawn)	none (no result: LASV entry inh, Cycloheximide cs, Shiga toxin inh, Marburg entry inh)
CC1S/C(=N/N=C2CCC(C(C)(C)C)CC2)NC1=O (stereo not drawn)	Cycloheximide cs 26
Cc1ccc(-n2cc(C(=O)c3ccc4ccccc4c3O)cn2)cc1	none
CSc1nc(N)nc(-c2cccs2)c1C#N	VACV Venus inh inconclusive, Marburg entry inh inconclusive (no result: Vaccinia mCherry)
O=C(CN1CCN(C(=O)CCC(=O)N2CCC(c3ccccc3)=N2)CC1)Nc1ccc(F)cc1	VACV Venus inh inconclusive, Marburg entry inh inconclusive (no result: Cycloheximide cs, Shiga toxin inh)
Cc1cc(N/N=C/c2ccccc2[N+](=O)[O-])nc(-n2nc(C)cc2C)n1	LASV entry inh inconclusive, VACV Venus inh inconclusive, Vaccinia mCherry 10µM, Marburg entry inh inconclusive
CCCc1cc(C(=O)Nc2c(C)nn(Cc3ccc(Cl)c(Cl)c3)c2C)no1	LASV entry inh inconclusive, Marburg entry inh inconclusive (no result: Cycloheximide cs, Shiga toxin inh)
COc1ccc(S(=O)(=O)NC(=O)C2(C)CCN2C(=O)Cc2cc(C)cc(C)c2)cc1 (stereo not drawn)	none (no result: LASV entry inh, Cycloheximide cs, Shiga toxin inh, Marburg entry inh)
O=C(c1cccs1)N1CCc2ccccc21	Cycloheximide cs 54, Shiga toxin inh 70
COc1ccc(C(C)=O)cc1CC(C(=O)c1ccccc1)N(C)C (stereo not drawn)	Cycloheximide cs 22, Marburg entry inh inconclusive
O=C(Cc1ccc(Br)cc1)N1CCN(Cc2ccccc2)CC1	LASV entry inh inconclusive, Cycloheximide cs 18.4, Marburg entry inh inconclusive
O=C(NC1CCN(C(=S)Nc2ccc(F)cc2)CC1)C1CCCCC1	none (no result: LASV entry inh)
CNC(=O)Oc1ccc2ncccc2c1	none
Cc1ccc(-c2noc(CNC(=O)c3ccc4c(c3)OCO4)n2)cc1	none
Nc1ccc2c(c1)C(=O)c1ccccc1-2	Vaccinia mCherry inconclusive, Marburg entry inh inconclusive (no result: Cycloheximide cs, Shiga toxin inh)
CC1SC(C)C(=O)N(CC(=O)NCc2ccc(F)cc2)C1=O (stereo not drawn)	Cycloheximide cs 13 (no result: LASV entry inh, VACV Venus inh, Vaccinia mCherry)
CCN(CC(=O)NCc1ccc(F)cc1)C(=O)COc1ccc2ccccc2c1	Marburg entry inh inconclusive
COC(=O)c1ccc(/C=C2/SC(=S)N(CCC(=O)NCCCN3CCOCC3)C2=O)cc1	Marburg entry inh inconclusive (no result: LASV entry inh)
CC1CCN(c2nc3ccc(C(=O)NCCCN4CCCCC4)cc3s2)CC1	Cycloheximide cs 28, Shiga toxin inh 29 (no result: LASV entry inh, Marburg entry inh)
O=C(OCCCCN1C(=O)c2ccccc2C1=O)c1n[nH]c2ccccc12	LASV entry inh inconclusive (no result: VACV Venus inh, Vaccinia mCherry)
